Results published in PubChem BioAssay AID1471 (National Center for Advancing Translational Sciences (NCATS), 2008).
Where “and” joins values, the source holds several entries; their conditions need not be identical. Equal values may be shown once. About 310 (0.13%) of roughly 230,000 compounds were called active. Inconclusive results (about 2%) are left out. The sample as a whole holds a higher share of actives than the screen did. A number with no mark means an inactive call. The call rests on the fitted dose curve; in most records, active means well fitted activation curve with a large enough effect; inconclusive means small, poorly fitted or top-dose-only effect; inactive means no such curve, though single readings can be large or run the other way.

assay: qHTS Multiplex Assay to Identify Dual Action Probes in a Cell Model of Huntington: Cytoprotection (ATP); conditions: PC12 HTT-Q103 induced, ATP luminescence, 40 h; series mostly up to 56.4 µM; cytoprotection (ATP increase): at the top concentration; further: nearly all actives have a fitted effect of over 45% in size;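 on cytoprotection (ATP increase): toxic huntingtin expression switched on by the ecdysone agonist tebufenozide; % of control where 0% means no effect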
Excerpt: NIH Chemical Genomics Center [NCGC]
NIH Molecular Libraries Probe Production centers Network [MLPCN]
Assay Submitter (PI): Wei Zheng
Huntington's disease is a neurodegenerative disorder caused by a trinucleotide repeat expansion in Exon 1 of the Huntingtin gene. The CAG trinucleotide encodes glutamine and polyglutamine expansions cause cell death in selective areas of the brain. Huntington polyglutamine repeats have the tendency to form aggregates which are observable in later stages of the disease. The exact nature of the aggregates, whether toxic, protective, or insignificant, is unclear.
A stable PC12 cell line containing a gene fusion of Exon 1 of the Huntingtin gene linked to GFP under the control of the inducible ecdysone promoter were used as the cell-based model of Huntington Disease for high throughput screening. Exon 1 of the Huntingtin gene contained an expansion of 103 polyglutamines (Q103) which, when expressed, caused cell death and distinct, bright GFP aggregates. The amount of cell death and the size and intensity of GFP aggregates increased over time and induction level. The cell death were quantified with a measurement of ATP content in the cells. A maximal 40-50% of cell death was observed when the Huntington gene was induced in this cell line.
We optimized this assay in a homogeneous 1536 well format. A quantitative high throughput screen (qHTS) was conducted on the PC12 cells which were induced to express the toxic fusion construct. Small molecules which prevented cell death were identified by using a luminescent ATP quantification method (Perkin Elmer's ATPlite).
PC12 cells stably containing a construct with an ecdysone inducible promoter expressing GFP fused to the exon 1 of HTTQ103 (Huntington protein which containing a 103 ployglutamine expansion) were used.
NCGC Assay Protocol Summary:
Sequence, Parameter, Description
1, Reagent, 5 uL 1500 cells/well 1536 TC treated White clear bottom plate
2, Compound, 23 nL Tebufenozide inducer (100 nM final) to all columns
3, Compound, 23 nL 40 uM to 0.5 nM Libraries
5, Reagent, 5 ul ATPLite cell death assay reagent
6, Detector, 4 sec integration with a Viewlux Luminescent
Media consisted of phenol red free DMEM + 5% equine serum (Hyclone # SH30072.03 ), 5% supplemented Bovine Calf Serum (Hyclone # SH30074.03 ), 1x pen/strep, no G418
Control columns: 1 = DMSO, 2= 2 uM teb dilns (1:1), 4 = 100 nM Teb inducer. Sample columns received 100 nM Teb.

| SMILES | cytoprotection (ATP increase) | Potency |
| --- | --- | --- |
| CC(C)(C)NCC(O)COc1cccc2[nH]c(=O)[nH]c12 (stereo unspecified) | 14.7% | – |
| COC(=O)C1=C(C(=O)OC)[C@@H]2N(C)c3ccccc3[C@@]23C[C@@H](C(=O)OC)N(C(=O)c2ccco2)C3=N1 | -6.19% [at 10 µM] | – |
| COc1ccc(-c2nc3c(c4c2C[C@H](c2ccccc2)OC4)CN(C(=O)c2cccnc2)CC3)c(C)c1 | 27.4% [at 10 µM] | – |
| CCCCCCCC[C@@H](O)/C=C/C=C/C=C\[C@@H](O)CCCC(=O)O | 7.03% | – |
| C=C(C(C)=O)C(O)c1cccs1 (stereo unspecified) | -12.9% | – |
| O=C(O)C1CCCN(CCC=C(c2ccccc2)c2ccccc2)C1 (stereo unspecified) | -9.11% | – |
| C/C=C/C=N/NC(=O)c1ccncc1 | -10.9% | – |
| CCCCC/C=C\C/C=C\C/C=C\CCCCCCC(N)=O | 26.9% | – |
| CC(C)(O)c1ccccc1CC[C@H](SCC1(CC(=O)O)CC1)c1cccc(/C=C/c2ccc3ccc(Cl)cc3n2)c1 | inactive | – |
| COc1ccccc1-n1nnnc1S(=O)(=O)Cc1ccc(Cl)cc1 | – | 25.1 µM (active) |
| CCOC(=O)C1CSC(CC(=O)Nc2ccc(OCC)cc2)C(=O)N1 (stereo unspecified) | 0.901% [at 10 µM] | – |
| Cc1ccc(Nc2nc(N)nc(CSc3nnc(C)s3)n2)cc1 | 18.8% [at 10 µM] | – |
| CCn1c(C(C)C)n[nH]c1=S | -26.1% | – |
| Cc1csc(-c2coc3cc(O[C@@H]4O[C@H](CO)[C@@H](O)[C@@H](O)[C@H]4O)ccc3c2=O)n1 | -383% | – |
| CC1=C(C/C=C(\C)CCCC(C)CCCC(C)CCCC(C)C)C(=O)c2ccccc2C1=O (stereo unspecified) | -51.3% | – |
| COc1cc2c(cc1OC)[C@@H](Cc1cc(OC)c(OC)c(OC)c1)[N+](C)(CCCOC(=O)CC/C=C/CCC(=O)OCCC[N+]1(C)CCc3cc(OC)c(OC)cc3[C@H]1Cc1cc(OC)c(OC)c(OC)c1)CC2 (stereo partly specified) | 6.54% | – |
| CCOC(=O)c1c(NC(=O)CSc2nnc(CNc3ccc(C)cc3C)o2)sc(C)c1C | 33% [at 10 µM] | – |
| CC(C)(C)OC(=O)NCCCC1=CC2=CC(=O)C(C)(OC(=O)c3ccco3)C(=O)C2=CO1 (stereo unspecified) | -5.66% | – |
| CC1(C)O[C@@H]2C[C@@H]3[C@H]4C[C@@H](F)C5=CC(=O)C=C[C@]5(C)[C@@]4(F)[C@@H](O)C[C@]3(C)[C@]2(C(=O)CO)O1 | 23.8% | – |
| CCOC(=O)C1=C(C(=O)OCC)C(C(=O)OCC)N(S(=O)(=O)C(F)(F)F)c2ccccc21 (stereo unspecified) | -4.86% | – |
| CO[C@@]12[C@@H](COC(N)=O)C3=C(C(=O)C(C)=C(N)C3=O)N1C[C@@H]1N[C@@H]12 | -173% | – |
| O=C1c2ccccc2NC(c2ccc(-c3cccc(Cl)c3)o2)N1O (stereo unspecified) | -70.6% [at 10 µM] | – |
| COC(=O)CCCC1=CC2=CC(=O)C(C)(OC(=O)c3cccs3)C(=O)C2=CN1c1ccc(CO)cc1 (stereo unspecified) | -11% [at 10 µM] | – |

| SMILES | cytoprotection (ATP increase) | Potency |
| --- | --- | --- |
| CC(=O)N(CC(O)CO)c1c(I)c(C(=O)NCC(O)CO)c(I)c(C(=O)NCC(O)CO)c1I (stereo unspecified) | inactive | – |
| CCNC(=O)COC(=O)/C=C/c1c(C)nn(Cc2cccc(OC)c2)c1Cl | -27% | – |
| O=C(Cc1ccc(F)cc1)NC1CCCC1 | 14.1% | – |
| CN(C)c1nc(N)nc(Cn2nnc(-c3ccc(C(F)(F)F)cc3)n2)n1 | -14.2% | – |
| CC(C)=CCN1CCC2(CCc3ccccc32)CC1 | -37.2% | – |
| C=C1O[C@@](CO)(n2cnc3c(N)ncnc32)[C@H](O)[C@@H]1O | -56.7% | – |
| O=P(O)(O)OC[C@H](O)CO | 2.81% | – |
| CCCCc1nnc(NC(=O)CSc2nc(N)cc(=O)[nH]2)s1 | – | 3.16 µM (active) |
| FCOC(C(F)(F)F)C(F)(F)F | inactive | – |
| CC/C=C\C/C=C\C/C=C\C/C=C\C/C=C\C/C=C\CCC(=O)NCCc1ccc(O)c(O)c1 | -58.8% | – |
| CC(C)c1cnc(NC(=O)Cc2ccccc2)s1 | -2.22% | – |
| COC(=O)[C@@H]1CC2=CC(=O)CC[C@]2(C)[C@@]23O[C@@H]2C[C@@]2(C)[C@@H](CC[C@@]24CCC(=O)O4)[C@H]13 | -18% | – |
| O=C(Nc1ccc(O)cc1)c1ccccc1O | -145% | – |
| O=C(OCc1ccccc1)c1ccc(O)cc1 | 9.85% | – |
| C/C=C(\C)C(=O)O[C@H]1CC(C)=C2C(=O)C=C(C)C2[C@@H]2OC(=O)[C@@](C)(OC(=O)C=C(C)C)C21 (stereo partly specified) | inactive | – |
| CC(=O)c1cnn(-c2cc(Oc3ccc(F)cc3)ncn2)c1C | -0.119% | – |
| Nc1ccc(N=Nc2ccccc2Cl)c(N)n1 | 7.07% [at 10 µM] | – |
| COC(=O)C1=C(C(=O)OC)[C@@H]2N(C)c3ccccc3[C@@]23C[C@@H](C(=O)OC)N(C(C)=O)C3=N1 | 0.243% [at 10 µM] and 2.58% [at 10 µM] | – |
| C=CCC(C)(O)c1ccco1 (stereo unspecified) | 8.72% | – |
| COCCNc1nc(-c2ccccc2)nc2c1oc1ccccc12 | 13.7% [at 10 µM] | – |
| COc1cccc([C@@H]2Oc3ccc(Br)cc3C(=O)[C@H]2OC(=O)NCCc2ccc(OC)c(OC)c2)c1 | -49.1% | – |
| OCC(CO)NC1C[C@](O)(CO)[C@@H](O)[C@H](O)[C@H]1O (stereo partly specified) | 43.4% | – |
| COC(=O)C1=C(C(=O)OC)[C@@H]2N(Cc3ccccc3)c3ccccc3[C@@]23C[C@@H](C(=O)OC)N(S(=O)(=O)c2ccc(C(F)(F)F)cc2)C3=N1 | 23.4% [at 10 µM] | – |
